The source of these data is PMC11006913.

Targets include ALX4 (Homo sapiens, UniProt Q9H161 200-286, Q225E); HOXC9 (Homo sapiens, UniProt P31274 178-260, R222W); HESX1 (Homo sapiens, UniProt Q9UBX0 95-180).
Experiment in all cases: PBM; 200 nM protein, PBS
Details in all cases: dsDNA, one strand shown

For test [1], the target named is HOXB6 (Homo sapiens, UniProt P17509 132-218, K202E).
In test [2] the target is HOXB6 (Homo sapiens, UniProt P17509 132-218).
For test [3], the target named is T1, SIX6 (Homo sapiens, UniProt O95475 114-200, T165G).
T1 sequence: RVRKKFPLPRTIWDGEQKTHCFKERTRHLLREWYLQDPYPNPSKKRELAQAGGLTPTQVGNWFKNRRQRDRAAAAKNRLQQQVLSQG

The target of test [4] is T2, SIX6 (Homo sapiens, UniProt O95475 114-200, T165A).
T2 sequence: T1 sequence with G52A

Test [5] concerns the target HOXA2 (Homo sapiens, UniProt O43364 129-215, R185T).
The target of a further test is T3, NKX2-6 (Homo sapiens, UniProt A6NCS4 118-204, R150C).
T3 sequence: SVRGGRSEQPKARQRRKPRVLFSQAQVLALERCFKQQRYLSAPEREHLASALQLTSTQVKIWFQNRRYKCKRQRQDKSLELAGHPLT

The target of test [6] is MSX2 (Homo sapiens, UniProt P35548 130-214, R199I).
In test [7] the target is HOXA2 (Homo sapiens, UniProt O43364 129-215, R185K).
Test [8] has as its target MSX2 (Homo sapiens, UniProt P35548 130-214).
Test [9] has as its target MSX2 (Homo sapiens, UniProt P35548 130-214, F161Y).
For test [10], the target named is HOXA2 (Homo sapiens, UniProt O43364 129-215, Y150S).
In test [11] the target is HOXA2 (Homo sapiens, UniProt O43364 129-215).

Where a chain is given by its changes, count along the chain named.

Sequence of HOXB6 (Homo sapiens, UniProt P17509 132-218) (P17509 132-218): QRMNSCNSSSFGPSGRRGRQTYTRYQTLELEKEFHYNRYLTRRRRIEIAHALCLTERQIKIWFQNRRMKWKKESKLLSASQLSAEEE
Sequence of HOXB6 (Homo sapiens, UniProt P17509 132-218, K202E) (P17509 132-218 K202E): as the sequence (P17509 132-218) above, with K71E counted along it
Sequence of HESX1 (Q9UBX0 95-180): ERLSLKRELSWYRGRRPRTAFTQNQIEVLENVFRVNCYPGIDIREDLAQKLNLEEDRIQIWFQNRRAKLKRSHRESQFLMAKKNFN
Sequence of ALX4 (Q9H161 200-286 Q225E): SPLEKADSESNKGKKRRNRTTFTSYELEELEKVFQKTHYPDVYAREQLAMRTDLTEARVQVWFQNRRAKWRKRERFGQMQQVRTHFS
Sequence of HOXA2 (Homo sapiens, UniProt O43364 129-215, R185K) (O43364 129-215 R185K): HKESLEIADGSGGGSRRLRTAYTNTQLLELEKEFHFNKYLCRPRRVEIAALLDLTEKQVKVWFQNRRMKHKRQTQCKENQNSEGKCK
Sequence of HOXC9 (P31274 178-260 R222W): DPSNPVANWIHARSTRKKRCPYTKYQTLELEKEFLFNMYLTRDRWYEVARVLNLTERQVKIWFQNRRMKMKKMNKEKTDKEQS
Sequence of HOXA2 (Homo sapiens, UniProt O43364 129-215, R185T) (O43364 129-215 R185T): as the sequence (O43364 129-215 R185K) above, with K57T counted along it
Sequence of HOXA2 (Homo sapiens, UniProt O43364 129-215, Y150S) (O43364 129-215 Y150S): as the sequence (O43364 129-215 R185K) above, with Y22S, K57R counted along it
Sequence of MSX2 (Homo sapiens, UniProt P35548 130-214) (P35548 130-214): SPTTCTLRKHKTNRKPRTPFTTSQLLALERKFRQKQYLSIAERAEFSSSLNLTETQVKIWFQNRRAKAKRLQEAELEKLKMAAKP
Sequence of HOXA2 (Homo sapiens, UniProt O43364 129-215) (O43364 129-215): as the sequence (O43364 129-215 R185K) above, with K57R counted along it
Sequence of MSX2 (Homo sapiens, UniProt P35548 130-214, R199I) (P35548 130-214 R199I): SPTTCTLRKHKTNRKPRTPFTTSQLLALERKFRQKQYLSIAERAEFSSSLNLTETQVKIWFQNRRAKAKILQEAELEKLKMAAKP
Sequence of MSX2 (Homo sapiens, UniProt P35548 130-214, F161Y) (P35548 130-214 F161Y): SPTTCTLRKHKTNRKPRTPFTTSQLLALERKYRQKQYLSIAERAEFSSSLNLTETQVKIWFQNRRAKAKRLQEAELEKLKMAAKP

Take CCACGGAC: the binding signal with HOXB6 [1] was 9.01 upbm affinity estimate (log intensity, higher = more binding, comparable within an allelic series); with HOXB6 [2], 9.02 upbm affinity estimate (log intensity, higher = more binding, comparable within an allelic series).
Regarding AAGTACGA, the binding signal with HOXB6 [1] was 9.65 upbm affinity estimate (log intensity, higher = more binding, comparable within an allelic series); with HOXB6 [2], 10.3 upbm affinity estimate (log intensity, higher = more binding, comparable within an allelic series).
On to AGTCCTCC, for which the binding signal was 9.17 upbm affinity estimate (log intensity, higher = more binding, comparable within an allelic series) with HOXB6 [1] and 9.06 upbm affinity estimate (log intensity, higher = more binding, comparable within an allelic series) with HOXB6 [2].
Turning to GCTTGCCC, the binding signal was 9.05 upbm affinity estimate (log intensity, higher = more binding, comparable within an allelic series) with HOXB6 [1] and 9.1 upbm affinity estimate (log intensity, higher = more binding, comparable within an allelic series) with HOXB6 [2].
With AAAAAAAT, the binding signal in the test with HOXB6 [1] is 9.72 upbm affinity estimate (log intensity, higher = more binding, comparable within an allelic series); in the test with HOXB6 [2] it was 10.2 upbm affinity estimate (log intensity, higher = more binding, comparable within an allelic series).
CCCTCCGA: the binding signal with HOXB6 [1] was 9.02 upbm affinity estimate (log intensity, higher = more binding, comparable within an allelic series); with HOXB6 [2], 8.91 upbm affinity estimate (log intensity, higher = more binding, comparable within an allelic series).
In the case of CGCAGGAG, the binding signal with HOXB6 [1] is 9.14 upbm affinity estimate (log intensity, higher = more binding, comparable within an allelic series); with HOXB6 [2] it was 8.95 upbm affinity estimate (log intensity, higher = more binding, comparable within an allelic series).
Take ACTATTCA: the binding signal was 9.59 upbm affinity estimate (log intensity, higher = more binding, comparable within an allelic series) with HOXB6 [1] and 10.2 upbm affinity estimate (log intensity, higher = more binding, comparable within an allelic series) with HOXB6 [2].
Regarding CGCACACC, the binding signal with HOXB6 [1] was 9.16 upbm affinity estimate (log intensity, higher = more binding, comparable within an allelic series); with HOXB6 [2], 9.11 upbm affinity estimate (log intensity, higher = more binding, comparable within an allelic series).
CGGTGTGC: the binding signal with HOXB6 [1] is 9.02 upbm affinity estimate (log intensity, higher = more binding, comparable within an allelic series); in the test with HOXB6 [2], 8.92 upbm affinity estimate (log intensity, higher = more binding, comparable within an allelic series).
Consider TCTCATAA, for which the binding signal with HOXB6 [1] is 9.55 upbm affinity estimate (log intensity, higher = more binding, comparable within an allelic series); with HOXB6 [2], 10.4 upbm affinity estimate (log intensity, higher = more binding, comparable within an allelic series).
On to TCCTAGGA, for which the binding signal was 9.13 upbm affinity estimate (log intensity, higher = more binding, comparable within an allelic series) in the test with HOXB6 [1] and 9.16 upbm affinity estimate (log intensity, higher = more binding, comparable within an allelic series) with HOXB6 [2].
Turning to AATAAATA, the binding signal was 11 upbm affinity estimate (log intensity, higher = more binding, comparable within an allelic series) with ALX4 and 11 upbm affinity estimate (log intensity, higher = more binding, comparable within an allelic series) in the test with HOXC9.
For the sequence AGGGAGGA, the binding signal in the test with HOXB6 [1] was 9.04 upbm affinity estimate (log intensity, higher = more binding, comparable within an allelic series); with HOXB6 [2], 9.03 upbm affinity estimate (log intensity, higher = more binding, comparable within an allelic series).
In the case of TAATGGAA, the binding signal in the test with HOXB6 [1] was 9.72 upbm affinity estimate (log intensity, higher = more binding, comparable within an allelic series); in the test with HOXB6 [2] it was 10.8 upbm affinity estimate (log intensity, higher = more binding, comparable within an allelic series).
Take GCCGCCCA: the binding signal with HOXB6 [1] was 8.98 upbm affinity estimate (log intensity, higher = more binding, comparable within an allelic series); in the test with HOXB6 [2] it was 8.99 upbm affinity estimate (log intensity, higher = more binding, comparable within an allelic series).
In the case of AATGATTG, the binding signal with HOXB6 [1] is 9.68 upbm affinity estimate (log intensity, higher = more binding, comparable within an allelic series); with HOXB6 [2], 10.7 upbm affinity estimate (log intensity, higher = more binding, comparable within an allelic series).
Turning to CCGAGCGC, the binding signal with HOXB6 [1] was 9.06 upbm affinity estimate (log intensity, higher = more binding, comparable within an allelic series); in the test with HOXB6 [2], 9.04 upbm affinity estimate (log intensity, higher = more binding, comparable within an allelic series).
Turning to AATAAAAG, the binding signal with ALX4 was 10.4 upbm affinity estimate (log intensity, higher = more binding, comparable within an allelic series); with HOXC9, 11 upbm affinity estimate (log intensity, higher = more binding, comparable within an allelic series).
On to ACGCCGCG, for which the binding signal was 9.12 upbm affinity estimate (log intensity, higher = more binding, comparable within an allelic series) with HOXB6 [1] and 9.15 upbm affinity estimate (log intensity, higher = more binding, comparable within an allelic series) in the test with HOXB6 [2].
On to CCCCGGTC, for which the binding signal in the test with HOXB6 [1] was 8.98 upbm affinity estimate (log intensity, higher = more binding, comparable within an allelic series); in the test with HOXB6 [2], 9.03 upbm affinity estimate (log intensity, higher = more binding, comparable within an allelic series).
For CTGGTCCC, the binding signal in the test with HOXB6 [1] was 9.06 upbm affinity estimate (log intensity, higher = more binding, comparable within an allelic series); in the test with HOXB6 [2] it was 9.01 upbm affinity estimate (log intensity, higher = more binding, comparable within an allelic series).
Turning to AATAGTTC, the binding signal was 9.51 upbm affinity estimate (log intensity, higher = more binding, comparable within an allelic series) with HOXB6 [1] and 10.1 upbm affinity estimate (log intensity, higher = more binding, comparable within an allelic series) in the test with HOXB6 [2].
In the case of CTCCTCGC, the binding signal in the test with HOXB6 [1] is 9.02 upbm affinity estimate (log intensity, higher = more binding, comparable within an allelic series); with HOXB6 [2], 9.05 upbm affinity estimate (log intensity, higher = more binding, comparable within an allelic series).
Turning to AGGTGTCG, the binding signal in the test with SIX6 [3] was 10.5 upbm affinity estimate (log intensity, higher = more binding, comparable within an allelic series); with SIX6 [4], 10.4 upbm affinity estimate (log intensity, higher = more binding, comparable within an allelic series).
As to GACACCCA, the binding signal with SIX6 [3] is 10.5 upbm affinity estimate (log intensity, higher = more binding, comparable within an allelic series).
Turning to GGTTATGA, the binding signal with HESX1 is 7.26 upbm affinity estimate (log intensity, higher = more binding, comparable within an allelic series).
Consider AGACACCC, for which, in the test with SIX6 [3], the binding signal was 10.5 upbm affinity estimate (log intensity, higher = more binding, comparable within an allelic series).
In the case of GGTGACAC, the binding signal in the test with SIX6 [3] was 10.4 upbm affinity estimate (log intensity, higher = more binding, comparable within an allelic series); with SIX6 [4] it was 10.4 upbm affinity estimate (log intensity, higher = more binding, comparable within an allelic series).
On to ATTTACGC, for which, in the test with HESX1, the binding signal is 7.63 upbm affinity estimate (log intensity, higher = more binding, comparable within an allelic series).
For the sequence CTGGCTCC, the binding signal was 7.01 upbm affinity estimate (log intensity, higher = more binding, comparable within an allelic series) with HOXA2 [5]; 9.34 upbm affinity estimate (log intensity, higher = more binding, comparable within an allelic series) with NKX2-6; 9.47 upbm affinity estimate (log intensity, higher = more binding, comparable within an allelic series) in the test with MSX2 [6]; 10.3 upbm affinity estimate (log intensity, higher = more binding, comparable within an allelic series) with HOXA2 [7]; 9.34 upbm affinity estimate (log intensity, higher = more binding, comparable within an allelic series) in the test with MSX2 [8]; 9.4 upbm affinity estimate (log intensity, higher = more binding, comparable within an allelic series) in the test with MSX2 [9]. Besides, the binding signal was 10.5 upbm affinity estimate (log intensity, higher = more binding, comparable within an allelic series) in the test with HOXA2 [10] and 6.91 upbm affinity estimate (log intensity, higher = more binding, comparable within an allelic series) with HOXA2 [11].
In the case of GGTGATTA, the binding signal in the test with HOXA2 [5] is 12.6 upbm affinity estimate (log intensity, higher = more binding, comparable within an allelic series); with HOXA2 [7], 13.1 upbm affinity estimate (log intensity, higher = more binding, comparable within an allelic series).
Take ATAACTGC: the binding signal with HESX1 is 7.57 upbm affinity estimate (log intensity, higher = more binding, comparable within an allelic series).
As for CTGGTGTC, in the test with SIX6 [3], the binding signal is 10.6 upbm affinity estimate (log intensity, higher = more binding, comparable within an allelic series).
